The nature of the experiment: modulators of mitochondrial supercomplex assembly, cell-based, luminescence, Hoechst nuclei count (AID 1645838).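 On all read-outs here: control cybrid cells.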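 On z-score: higher means more mitochondrial supercomplex formation.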 As to conditions: Cells, luminescence/Hoechst cell count ratio, supercomplex reporter; for z-score: stronger effect = higher value; for cell count: measured here: cell number, Hoechst nuclei count.
The mark [1] stands for this setting: library stock concentration (final well concentration not given) 46 uM.
The mark [2] stands for this setting: library stock concentration (final well concentration not given) 278 uM.
Setting [3] is: library stock concentration (final well concentration not given) 1.67 mM.
The mark [4] stands for this setting: library stock concentration (final well concentration not given) 10 mM.
Setting [5] is: library stock concentration (final well concentration not given) 80 uM.
[6] abbreviates: library stock concentration (final well concentration not given) 400 uM.
[7] abbreviates: library stock concentration (final well concentration not given) 2 mM.

The campaign covered roughly 2,000 compounds. About 100 (5%) were called active. No stated cut-off is given here; in the data, active means z-score above about 2; inactive means the rest. The full list was thinned out, with actives kept by preference.

The results in this text go back to PubChem BioAssay AID1645838 (ICCB-Longwood Screening Facility, Harvard Medical School, 2021).

`O=C(O)CCC/C=C\CC1C(=O)C[C@@H](O)[C@@H]1/C=C/[C@@H](O)COc1ccccc1` (some centres not stated): the z-score was 0.988 (inactive) and the cell count worked out at 5150.

On to `CCN(CC)C(=O)CCC/C=C\C[C@@H]1[C@@H](/C=C/[C@@H](O)CCc2ccccc2)[C@H](O)C[C@@H]1O`, for which the z-score was 0.309 (inactive) and the cell count turned out to be 5000.

With `CCCCCCCC/C=C\CCCCCCCCCCCC(N)=O`, the z-score is -0.128 (inactive) and the cell count was 5640.

Take `CCCCCCCCCCCCCCCCCC(=O)NCCO`: the z-score was -0.675 (inactive) and the cell count came out at 6070.

Regarding `O=C(C(=O)c1ccc(Cl)cc1)c1ccc(Cl)cc1`, the z-score is, setting by setting: under setting [1], 0.501 (inactive); under setting [2], 0.0434 (inactive); under setting [3], 0.0353 (inactive); under setting [4], -0.186 (inactive). The cell count runs as follows: under setting [1], 6500; under setting [2], 6290; under setting [3], 6800; under setting [4], 6380.

For the compound `NC(=NCC[C@H](N)C(=O)O)NO`, the z-score was -0.121 (inactive) and the cell count was determined as 4620.

In the case of `CCC(=C(CC)c1ccc(O)cc1)c1ccc(O)cc1`, the z-score runs as follows: under setting [5], 0.303 (inactive); under setting [6], 0.161 (inactive); under setting [7], -0.198 (inactive); under setting [4], -1.11 (inactive). Moreover, the cell count reads like this: under setting [5], 5780; under setting [6], 5910; under setting [7], 5930; under setting [4], 5450.

Take `CCCCC/C=C\C/C=C\C/C=C\C/C=C\CCCCNC(=O)c1ccc(O)cc1`: the z-score was -0.229 (inactive) and the cell count worked out at 5700.

With `CCN(CC)c1ccc(C=NNC(=O)c2ccc(O)cc2)cc1`, the z-score is -0.275 (inactive) under setting [1], -0.201 (inactive) under setting [2], -0.4 (inactive) under setting [3] and 2.2 (active) under setting [4]. Further, the cell count is, setting by setting: under setting [1], 6830; under setting [2], 6590; under setting [3], 6690; under setting [4], 3360.

For the compound `CC(OC1OCCN(Cc2n[nH]c(=O)[nH]2)C1c1ccc(F)cc1)c1cc(C(F)(F)F)cc(C(F)(F)F)c1` (configuration not stated), the z-score reads like this: under setting [5], -0.483 (inactive); under setting [6], -0.157 (inactive); under setting [7], -0.324 (inactive); under setting [4], 1.44 (inactive). Further, the cell count is, setting by setting: under setting [5], 5120; under setting [6], 5200; under setting [7], 4790; under setting [4], 2820.

On to `CCCCCCCC/C=C\CCCCCCCC(=O)N[C@@H](CO)C(=O)O`, for which the z-score was 0.0618 (inactive) and the cell count stood at 5160.

Consider `NCC(=O)Nc1ccc(-n2nc(C(F)(F)F)cc2-c2ccc3c(ccc4ccccc43)c2)cc1`, for which, for the setting “library stock 10 mM”, the outcome was “inactive; censored for cell count”. Moreover, the z-score is, setting by setting: under setting [5], -0.354 (inactive); under setting [6], -0.201 (inactive); under setting [7], 4.63 (active). In addition, the cell count by setting is: under setting [5], 6120; under setting [6], 5230; under setting [7], 2710.

As for `Cc1nnsc1C(=O)Nc1ccc(-n2nc(C(F)(F)F)cc2C(F)(F)F)cc1`, the z-score is 0.284 (inactive) and the cell count stood at 4970.

`CCCCCCCCCCCCCCC(=O)NCCO`: the z-score reads like this: under setting [1], -0.0121 (inactive); under setting [2], 0.19 (inactive); under setting [3], -0.219 (inactive); under setting [4], 0.291 (inactive). For the same compound, the cell count runs as follows: under setting [1], 6780; under setting [2], 6410; under setting [3], 7210; under setting [4], 6620.

`CC(=O)c1cccc(NC(=O)CN2CCc3cc4c(cc3C2)OCCCO4)c1`: the z-score is 0.0242 (inactive) under setting [5], 0.451 (inactive) under setting [6], -0.169 (inactive) under setting [7] and 0.0588 (inactive) under setting [4]. Besides, the cell count was determined as 4960 under setting [5], 4830 under setting [6], 4760 under setting [7] and 4740 under setting [4].

For the compound `COc1cc2c(NC3CCN(CC4CCCCC4)CC3)nc(N3CCCN(C(C)C)CC3)nc2cc1OCCCN1CCCCC1`, for the setting “library stock 10 mM”, the outcome was “inactive; censored for cell count”. For the same compound, the z-score was -0.365 (inactive) under setting [5], -0.622 (inactive) under setting [6] and 0.193 (inactive) under setting [7]. Also, the cell count under setting [5] worked out at 6230, the cell count under setting [6] is 6560 and the cell count under setting [7] turned out to be 4370.

As for `COc1cc2c(NC3CCN(C(C)C)CC3)nc(C3CCCCC3)nc2cc1OCCCN1CCCC1`, the z-score under setting [1] was -0.551 (inactive), the z-score under setting [2] was -0.34 (inactive), the z-score under setting [3] was -0.454 (inactive) and the z-score under setting [4] was 0.796 (inactive). Further, the cell count was found to be 6710 under setting [1], 5680 under setting [2], 6450 under setting [3] and 1730 under setting [4].

With `COc1cc2nc(N3CCCN(C)CC3)nc(NC3CCN(Cc4ccccc4)CC3)c2cc1OC`, the z-score is -0.382 (inactive) and the cell count came to 5260. Besides, under setting [1], the z-score is -0.481 (inactive) and the cell count was found to be 6510. Further, under setting [2], the z-score was -0.471 (inactive) and the cell count came out at 6560. Also, under setting [3], the z-score is 0.298 (inactive) and the cell count stood at 5890. Moreover, under setting [4], the z-score was 10.9 (active) and the cell count turned out to be 2180.

On to `CCCCCC(=O)CC[C@H]1C(=O)C=C[C@@H]1C/C=C\CCCC(=O)O`, for which the z-score is 1.09 (inactive) and the cell count amounted to 5090.

Regarding `CC(C)(C)OC(=O)N1CCC(OC2CCNCC2)CC1`, the z-score reads like this: under setting [5], 0.0198 (inactive); under setting [6], 0.196 (inactive); under setting [7], 0.447 (inactive); under setting [4], 0.428 (inactive). Further, the cell count turned out to be 4690 under setting [5], 4710 under setting [6], 4640 under setting [7] and 4420 under setting [4].

On to `Cc1cc(CS(=O)(=O)c2ccccc2)cc(OCc2ccc(CN3CCCC3CO)cc2)c1` (configuration not stated), for which the z-score was -0.0615 (inactive) under setting [1], -0.164 (inactive) under setting [2], -0.0708 (inactive) under setting [3] and -0.221 (inactive) under setting [4]. Besides, the cell count is 5870 under setting [1], 5750 under setting [2], 5420 under setting [3] and 5130 under setting [4].

As to `CCCCCCCCCCCCC/C=C/[C@@H](O)[C@H](CO)NC(=O)CCCCC`, the z-score was -0.258 (inactive) and the cell count came out at 5330.

For the compound `CN(C)c1ccc(C(=O)NCCCCCCC(=O)NO)cc1`, the z-score is 6.25 (active) and the cell count stood at 3650.

On to `CC(/C=C/C(=O)NO)=C\[C@@H](C)C(=O)c1ccc(N(C)C)cc1`, for which the outcome is “inactive; censored for cell count”.

As for `CCOC(=O)NCCCC(=O)NCCc1ccccc1`, the z-score reads like this: under setting [1], -0.07 (inactive); under setting [2], -0.00876 (inactive); under setting [3], -0.143 (inactive); under setting [4], -0.14 (inactive). Besides, the cell count reads like this: under setting [1], 5970; under setting [2], 5710; under setting [3], 5220; under setting [4], 5550.

For the compound `Cc1ccc(NC(=O)CCCCCC(=O)Nc2ccccc2N)cc1`, the z-score was 1.29 (inactive) and the cell count was determined as 4790.

`CN(C)c1ccc(C(=O)NCCCCCC(=O)NO)cc1`: the z-score was 0.156 (inactive) and the cell count worked out at 5320.

`Cc1ccc(C(=O)NCCCCCC(=O)Nc2ccccc2N)cc1`: the z-score is 0.128 (inactive) under setting [5], 0.271 (inactive) under setting [6], 0.708 (inactive) under setting [7] and 4.86 (active) under setting [4]. Besides, the cell count reads like this: under setting [5], 5180; under setting [6], 5260; under setting [7], 4840; under setting [4], 3070.

Regarding `CCCCC[C@H](O)/C=C/[C@@H]1[C@@H](CCCCCCC(=O)O)[C@H](O)C[C@@H]1O`, the z-score was -0.12 (inactive) and the cell count was found to be 5440.

Consider `CC(C)CC[C@@H](O)[C@@H](C)C1CCC2C3CC=C4C[C@@H](O)CC[C@]4(C)C3CC[C@@]21C` (some centres not stated), for which the z-score was -0.379 (inactive) and the cell count was determined as 5080.

For the compound `COC(=O)CCC[C@H](O)[C@H](O)CO`, the z-score was -0.313 (inactive) and the cell count came to 5480.

Regarding `CCCCCC/C=C\CCCC(=O)CC(=O)N[C@H]1CCOC1=O`, the z-score was 0.196 (inactive) and the cell count is 5220.

In the case of `CCCCC(C)(C)[C@H](O)/C=C/[C@H]1[C@H](O)CC(=O)[C@@H]1CCCCCCC(=O)O`, the z-score is -0.22 (inactive) and the cell count came to 5310.

With `O=C(O)c1cc(C(F)(F)F)ccc1N1CCC(OCc2ccccn2)C1` (configuration not stated), the z-score is -0.188 (inactive) under setting [5], -0.142 (inactive) under setting [6], -0.236 (inactive) under setting [7] and -0.254 (inactive) under setting [4]. Also, the cell count was found to be 6080 under setting [5], 6070 under setting [6], 6240 under setting [7] and 5970 under setting [4].
